Inconclusive results are not listed. The source holds several records for some structures; these can differ, active in one and inactive in another. The source made the active and inactive calls. Calls follow the shape of the dose curve; as a rule, active = well fitted curve in the direction sought with a large enough effect; inconclusive = small, poorly fitted or top-dose-only effect, or another doubt; inactive = no such curve, though single readings can be large; an effect the other way counts as inactive or inconclusive.

Experiment [1] concerns the target Phospholipid hydroperoxide glutathione peroxidase GPX4 (Homo sapiens) (UniProt P36969). The experiment is described as follows: Primary qHTS Assay for Inhibitors of Recombinant Selenoprotein Glutathione Peroxidase 4 (GPX4) (AID 1845192). Also: nearly all actives have a fitted effect of over 65% in size. As to activity change, negative = inhibition: % is scaled to controls: 0 for no effect and ±100 for the full control effect. To be noted: recombinant GPX4, GR-coupled NADPH fluorescence, 15 min; series mostly up to 50 µM. The method in brief: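 qHTS, GR-coupled: GPX4 200 nM + cpd 30 min RT → GSH 1 mM, NADPH 0.5 mM, GR 100 nM → CHP 0.5 mM start; fluor 340/450 at t0 and t15 min; no-enzyme wells as control.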

Experiment [2] concerns the target Luciferin 4-monooxygenase (Photinus pyralis) (UniProt P08659). The experiment is described as follows: Primary firefly luciferase (FLuc) qHTS assay for identification of artifact compounds. (AID 1845220). Also: nearly all actives have a fitted effect of over 60% in size.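 As to activity change, negative = inhibition: plate controls were DMSO vehicle for no effect and no enzyme for full effect.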 To be noted: purified firefly luciferase, luminescence, 5 min; series mostly up to 54.1 µM. An outline of the steps: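 In this counter-screen for luciferase artifacts, test compounds met substrate (10 uM each luciferin and ATP) before 10 nM enzyme started the reaction. Light output was measured 5 min later.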

The nature of experiment [3]: Primary fluorescence-based thiol-reactive (MSTI) qHTS assay for identification of artifact compounds. (AID 1845221). Also: nearly all actives have a fitted effect of over 65% in size. To be noted: MSTI thiol-reactivity probe, 1 h; series mostly up to 53.8 µM. The method in brief: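 Compounds were incubated 1 h at room temperature in the dark with the MSTI probe (4 uM) in PBS pH 7.4, 2% DMSO. Signals were normalized between Acetyl-MSTI and MSTI.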

Experiment [4] deals with Nanoluciferase (engineered Oplophorus gracilirostris luciferase). The experiment is described as follows: Primary Nanoluciferase (NLuc) qHTS assay for identification of artifact compounds. (AID 1845222). Also: potency is read from the fitted curve at half-maximal effect. The settings on record: NLuc-conditioned medium, Nano-Glo luminescence, 5 min; series mostly up to 54.1 µM. An outline of the steps: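 Using secreted nanoluciferase in S16 culture medium (0.22 um filtered, 1:55 dilution), compounds were preincubated 15 min at RT. Signal was generated with Nano-Glo reagent (1:100) over 5 min.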

Experiment [5] can be described thus: Primary redox qHTS assay for identification of artifact compounds. (AID 1845223).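 Also: 0% = DMSO and 100% = reference compound.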 To be noted: Amplex Red/HRP redox cycling with DTT, fluorescence; series mostly up to 53.8 µM. The method in brief: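 Redox-cycling detection via DTT (250 uM final) oxidation coupled to Amplex Red (25 uM)/HRP (250 mU/mL) in HBSS. 15 min preincubation plus 30 min after DTT, room temperature. Ex/Em 525/598 nm; 4-parameter Hill fit against DMSO and 10 uM DA3003.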

The target in experiment [6] is Glutathione peroxidase 1 (Homo sapiens) (UniProt P07203). The experiment is described as follows: Primary qHTS Assay for Inhibitors of Recombinant Selenoprotein Glutathione Peroxidase 1 (GPX1) (AID 1845191). Also: nearly all actives have a fitted effect of over 65% in size. Also: potency is read from the fitted curve at half-maximal effect. The settings on record: recombinant GPX1, GR-coupled NADPH fluorescence, 15 min; series mostly up to 48.8 µM. An outline of the steps: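 GPX1 10 nM, GR 100 nM, GSH 1 mM, NADPH 0.5 mM, CHP 0.5 mM (final). 30-min cpd preincubation, RT. Ex340/Em450 read t=0, t=15 min.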
Chain of Glutathione peroxidase 1 (Homo sapiens) (P07203 whole entry, looked up): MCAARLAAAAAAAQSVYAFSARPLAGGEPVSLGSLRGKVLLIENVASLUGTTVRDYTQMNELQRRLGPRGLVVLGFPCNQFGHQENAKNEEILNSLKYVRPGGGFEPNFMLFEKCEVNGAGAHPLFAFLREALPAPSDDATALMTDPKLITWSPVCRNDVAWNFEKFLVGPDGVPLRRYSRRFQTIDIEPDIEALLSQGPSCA

Chain of Phospholipid hydroperoxide glutathione peroxidase GPX4 (Homo sapiens) (P36969 whole entry, looked up): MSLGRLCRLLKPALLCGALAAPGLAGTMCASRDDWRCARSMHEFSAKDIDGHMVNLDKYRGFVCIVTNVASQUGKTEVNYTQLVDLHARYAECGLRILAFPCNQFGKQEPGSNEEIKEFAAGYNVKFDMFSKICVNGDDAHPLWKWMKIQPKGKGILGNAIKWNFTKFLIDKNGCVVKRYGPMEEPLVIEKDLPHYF

With `O=c1[nH]c(=O)n([C@H]2CCCO2)cc1F`, the Potency result in experiment [1], in experiment [3] and in experiment [4] was “inactive” each time. Also, the result in experiment [2] and in experiment [5] was inactive.
For the compound `COc1cccc(OC)c1C(=O)N[C@@H]1C(=O)N2[C@@H]1SC(C)(C)[C@@H]2C(=O)O`, in experiment [2], the compound was classed as inactive. Also, the Potency result in experiment [3] and in experiment [4] was “inactive” each time.
Consider `COc1cc(N)c(Cl)cc1C(=O)NC1CCN(CCCOc2ccc(F)cc2)CC1OC` (centres undefined), for which the Potency entry in experiment [1] was “inactive”.
As to `Cc1cc2c(cc1CC(=O)c1sccc1S(=O)(=O)Nc1onc(C)c1Cl)OCO2`, the Potency in experiment [6] is 18 µM (active) and inactive; in experiment [4], 16.9 µM (active). In addition, the Potency result in experiment [1] is “inactive”. In addition, the result in experiment [2] and in experiment [5] was inactive.
For `CC(O)(P(=O)(O)O)P(=O)(O)O`, the Potency entry in experiment [1] is “inactive”.
The same measure, in the same setting: in the case of `CC(=O)Nc1c(I)cc(I)c(C(=O)O)c1I` it was “inactive”.
In the case of `CC(C)(C)CC(C)(C)c1ccc(OCCOCC[N+](C)(C)Cc2ccccc2)cc1`, the compound was called inactive in experiment [2] and in experiment [5]. Besides, the Potency entry in experiment [3] and in experiment [4] was “inactive” each time.
Take `CC/C(=C(/CC)c1ccc(O)cc1)c1ccc(O)cc1`: the Potency result in experiment [1] was “inactive”.
On to `Cc1ccc(Nc2c(F)cccc2Cl)c(CC(=O)O)c1`, for which the Potency entry in experiment [1] and in experiment [4] was “inactive” each time. The compound was called inactive in experiment [2] and in experiment [5].
For the compound `COc1ccc(CN2CCN(C(c3ccc(F)cc3)c3ccc(F)cc3)CC2)c(OC)c1OC`, the Potency result in experiment [1], in experiment [3] and in experiment [4] was “inactive” throughout. For the same compound, the outcome in experiment [2] and in experiment [5] was inactive.
On to `C[C@H]1C[C@H]2[C@@H]3CCC4=CC(=O)C=C[C@]4(C)[C@@]3(Cl)[C@@H](O)C[C@]2(C)[C@@]1(O)C(=O)CO`, for which the Potency entry in experiment [1] is “inactive”.
Consider `CCCCS(=O)(=O)N[C@@H](Cc1ccc(OCCCCC2CCNCC2)cc1)C(=O)O`, for which the Potency result in experiment [6], in experiment [1], in experiment [3] and in experiment [4] was “inactive” in each case. The outcome in experiment [2] and in experiment [5] was inactive.
As to `CC1(C)OC[C@@H](COC(=O)CCc2ccc(OC[C@@H](O)CNCCNC(=O)N3CCOCC3)cc2)O1`, the Potency result in experiment [1] was “inactive”.
`NC(=NCCCCCCN=C(N)/N=C(\N)Nc1ccc(Cl)cc1)/N=C(\N)Nc1ccc(Cl)cc1`: the Potency result in experiment [6], in experiment [1], in experiment [3] and in experiment [4] was “inactive” in each case. The compound was classed as inactive in experiment [2] and in experiment [5].
As for `Cc1ncc(CSSCc2cnc(C)c(O)c2CO)c(CO)c1O`, the Potency entry in experiment [1] is “inactive”.
Still for that read-out and setting: for `CC(=O)Oc1ccc(C(=C2CCCCC2)c2ccc(OC(C)=O)cc2)cc1` the value was “inactive”; for `CCN1CCN(c2cc3c(cc2F)c(=O)c(C(=O)O)cn3C2CC2)CC1`, “inactive”.
In the case of `Nc1ccn([C@@H]2O[C@H](CO)[C@@H](O)C2(F)F)c(=O)n1`, the Potency entry in experiment [1], in experiment [3] and in experiment [4] was “inactive” throughout. Besides, the outcome in experiment [2] and in experiment [5] was inactive.
For `OC[C@H]1O[C@H](O[C@]2(CCl)O[C@H](CCl)[C@@H](O)[C@@H]2O)[C@H](O)[C@@H](O)[C@H]1Cl`, the Potency result in experiment [1], in experiment [3] and in experiment [4] was “inactive” each time. Also, the result in experiment [2] and in experiment [5] was inactive.
With `CC(=O)OCC(=O)[C@@]1(OC(C)=O)[C@@H](C)C[C@H]2[C@@H]3C[C@H](F)C4=CC(=O)C=C[C@]4(C)[C@@]3(F)[C@@H](O)C[C@@]21C`, the Potency result in experiment [1] is “inactive”.
On to `CN1C(CCl)Nc2cc(Cl)c(S(N)(=O)=O)cc2S1(=O)=O` (centres undefined), for which the Potency entry in experiment [1], in experiment [3] and in experiment [4] was “inactive” each time. Besides, the compound was classed as inactive in experiment [2] and in experiment [5].
Take `CCN(CCCc1ccccc1)CCCc1ccccc1`: the Potency entry in experiment [1] was “inactive”.
Regarding `CC(C)(C)NC(=O)[C@@H]1CN(Cc2cccnc2)CCN1C[C@@H](O)C[C@@H](Cc1ccccc1)C(=O)N[C@H]1c2ccccc2C[C@H]1O`, the Potency result in experiment [6], in experiment [1], in experiment [3] and in experiment [4] was “inactive” throughout. The result in experiment [2] and in experiment [5] was inactive.
Turning to `CCn1cc(C(=O)O)c(=O)c2cnc(N3CCCC3)nc21`, the activity change, negative = inhibition in experiment [1] is -6.64% [at 9.73 µM] (inactive).
Regarding `CN1CCN(C(c2ccccc2)c2ccccc2)CC1`, the Potency result in experiment [6], in experiment [1] and in experiment [4] was “inactive” throughout. The compound was called inactive in experiment [2] and in experiment [5].
Take `Cc1ccc(C(=O)C(C)CN2CCCCC2)cc1` (centres undefined): the Potency result in experiment [1], in experiment [3] and in experiment [4] was “inactive” throughout. Moreover, the compound was called inactive in experiment [2] and in experiment [5].
With `CCCN1CCCC[C@H]1C(=O)Nc1c(C)cccc1C`, the Potency result in experiment [1] is “inactive”.
With `COC(=O)C1=C(C)NC(C)=C(C(=O)O[C@@H]2CCCN(Cc3ccccc3)C2)[C@@H]1c1cccc([N+](=O)[O-])c1`, the Potency entry in experiment [6], in experiment [1] and in experiment [3] was “inactive” throughout. Besides, the result in experiment [2] and in experiment [5] was inactive.
For `CC(=O)O[C@]1(C(C)=O)CC[C@H]2[C@@H]3C[C@H](C)C4=CC(=O)CC[C@]4(C)[C@H]3CC[C@@]21C`, the Potency entry in experiment [1], in experiment [3] and in experiment [4] was “inactive” throughout. Further, the call in experiment [2] and in experiment [5] was inactive.
For the compound `Cc1ccccc1C(=O)Nc1ccc(C(=O)N2CCCC(N(C)C)c3ccccc32)cc1` (centres undefined), the Potency entry in experiment [6], in experiment [1], in experiment [3] and in experiment [4] was “inactive” throughout. In addition, the call in experiment [2] and in experiment [5] was inactive.
As to `COC(=O)CCc1ccc(OCC(O)CNC(C)C)cc1` (centres undefined), the Potency entry in experiment [1], in experiment [3] and in experiment [4] was “inactive” in each case. For the same compound, the compound was called inactive in experiment [2] and in experiment [5].
For `CC(=O)OCC(=O)[C@@]1(O)CC[C@H]2[C@@H]3CCC4=CC(=O)C=C[C@]4(C)[C@H]3[C@@H](O)C[C@@]21C`, the Potency entry in experiment [6], in experiment [1], in experiment [3] and in experiment [4] was “inactive” each time. In addition, the compound was called inactive in experiment [2] and in experiment [5].
